Measurements reported in publication PMC11006913.
Positions count from the first letter of the chain named.

Legend:
Test in all cases: PBM; 200 nM protein, PBS
Conditions in all cases: dsDNA, one strand shown
ALX1 [1] = target: ALX1 (Homo sapiens, UniProt Q15699 118-204, L144V)
ALX1 [2] = target: ALX1 (Homo sapiens, UniProt Q15699 118-204, L144R)
ALX1 [3] = target: ALX1 (Homo sapiens, UniProt Q15699 118-204)
MSX2 [4] = target: MSX2 (Homo sapiens, UniProt P35548 130-214, R199I)
MSX2 [5] = target: MSX2 (Homo sapiens, UniProt P35548 130-214)
Chain of MSX2 (Homo sapiens, UniProt P35548 130-214) (P35548 130-214): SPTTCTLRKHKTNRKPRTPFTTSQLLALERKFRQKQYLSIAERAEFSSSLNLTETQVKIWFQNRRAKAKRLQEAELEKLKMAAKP

MSX2 [6] = target: MSX2 (Homo sapiens, UniProt P35548 130-214, F161Y)
Chain of MSX2 (Homo sapiens, UniProt P35548 130-214, F161Y) (P35548 130-214 F161Y): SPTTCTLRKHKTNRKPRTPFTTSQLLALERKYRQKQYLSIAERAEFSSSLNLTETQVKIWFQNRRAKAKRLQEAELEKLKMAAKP

ALX3 [7] = target: ALX3 (Homo sapiens, UniProt O95076 139-225, N203Q)
Chain of ALX3 (Homo sapiens, UniProt O95076 139-225, N203Q) (O95076 139-225 N203Q): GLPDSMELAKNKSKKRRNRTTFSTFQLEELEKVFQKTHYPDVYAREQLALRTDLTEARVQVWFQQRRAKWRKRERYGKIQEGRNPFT

ALX3 [8] = target: ALX3 (Homo sapiens, UniProt O95076 139-225)
Chain of ALX3 (Homo sapiens, UniProt O95076 139-225) (O95076 139-225): as the sequence (O95076 139-225 N203Q) above, with Q65N counted along it

ALX3 [9] = target: ALX3 (Homo sapiens, UniProt O95076 139-225, L168Q)
Chain of ALX3 (Homo sapiens, UniProt O95076 139-225, L168Q) (O95076 139-225 L168Q): as the sequence (O95076 139-225 N203Q) above, with L30Q, Q65N counted along it

ALX3 [10] = target: ALX3 (Homo sapiens, UniProt O95076 139-225, L168V)
Chain of ALX3 (Homo sapiens, UniProt O95076 139-225, L168V) (O95076 139-225 L168V): as the sequence (O95076 139-225 N203Q) above, with L30V, Q65N counted along it

ALX3 [11] = target: ALX3 (Homo sapiens, UniProt O95076 139-225, N203S)
Chain of ALX3 (Homo sapiens, UniProt O95076 139-225, N203S) (O95076 139-225 N203S): as the sequence (O95076 139-225 N203Q) above, with Q65S counted along it

ALX4 [12] = target: ALX4 (Homo sapiens, UniProt Q9H161 200-286)
Chain of ALX4 (Homo sapiens, UniProt Q9H161 200-286) (Q9H161 200-286): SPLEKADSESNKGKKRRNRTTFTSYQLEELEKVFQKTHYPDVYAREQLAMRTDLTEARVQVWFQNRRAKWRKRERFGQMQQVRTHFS

PRRX1 [13] = target: PRRX1 (Homo sapiens, UniProt P54821 80-166, F113S)
Chain of PRRX1 (Homo sapiens, UniProt P54821 80-166, F113S) (P54821 80-166 F113S): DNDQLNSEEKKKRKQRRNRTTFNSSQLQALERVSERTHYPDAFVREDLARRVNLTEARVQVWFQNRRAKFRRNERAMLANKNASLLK

ALX4 [14] = target: ALX4 (Homo sapiens, UniProt Q9H161 200-286, Q225E)
Chain of ALX4 (Homo sapiens, UniProt Q9H161 200-286, Q225E) (Q9H161 200-286 Q225E): as the sequence (Q9H161 200-286) above, with Q26E counted along it

PRRX1 [15] = target: PRRX1 (Homo sapiens, UniProt P54821 80-166)
Chain of PRRX1 (Homo sapiens, UniProt P54821 80-166) (P54821 80-166): as the sequence (P54821 80-166 F113S) above, with S34F counted along it

PAX4 [16] = target: T1, PAX4 (Homo sapiens, UniProt O43316 9-242)
T1 sequence: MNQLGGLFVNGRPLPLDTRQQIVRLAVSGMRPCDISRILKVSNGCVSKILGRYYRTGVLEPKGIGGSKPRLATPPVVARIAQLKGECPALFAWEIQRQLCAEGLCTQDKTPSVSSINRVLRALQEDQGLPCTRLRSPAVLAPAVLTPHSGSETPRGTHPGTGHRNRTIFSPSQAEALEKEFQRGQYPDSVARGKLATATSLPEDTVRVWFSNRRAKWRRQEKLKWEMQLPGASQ

PAX4 [17] = target: T2, PAX4 (Homo sapiens, UniProt O43316 9-242, R200Q)
T2 sequence: T1 sequence with R192Q

PAX4 [18] = target: T3, PAX4 (Homo sapiens, UniProt O43316 9-242, F177V)
T3 sequence: T1 sequence with F169V

PAX4 [19] = target: T4, PAX4 (Homo sapiens, UniProt O43316 9-242, R227W)
T4 sequence: T1 sequence with R219W

Chain of ALX1 (Homo sapiens, UniProt Q15699 118-204) (Q15699 118-204): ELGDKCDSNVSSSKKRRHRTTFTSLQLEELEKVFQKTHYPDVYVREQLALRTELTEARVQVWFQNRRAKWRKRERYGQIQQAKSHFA
Chain of ALX1 (Homo sapiens, UniProt Q15699 118-204, L144R) (Q15699 118-204 L144R): as the sequence (Q15699 118-204) above, with L27R counted along it
Chain of ALX1 (Homo sapiens, UniProt Q15699 118-204, L144V) (Q15699 118-204 L144V): as the sequence (Q15699 118-204) above, with L27V counted along it
Chain of MSX2 (Homo sapiens, UniProt P35548 130-214, R199I) (P35548 130-214 R199I): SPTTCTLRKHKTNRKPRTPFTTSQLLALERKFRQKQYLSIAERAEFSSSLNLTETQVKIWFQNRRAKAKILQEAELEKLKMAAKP

For GGCCCCCA, the binding signal (ALX1 [1]) was 6.64 upbm affinity estimate (log intensity, higher = more binding, comparable within an allelic series), the binding signal (ALX1 [2]) was 6.56 upbm affinity estimate (log intensity, higher = more binding, comparable within an allelic series) and the binding signal (ALX1 [3]) was 6.65 upbm affinity estimate (log intensity, higher = more binding, comparable within an allelic series).

For CCGGACCA, the binding signal (MSX2 [4]) was 9.46 upbm affinity estimate (log intensity, higher = more binding, comparable within an allelic series), the binding signal (MSX2 [5]) was 9.39 upbm affinity estimate (log intensity, higher = more binding, comparable within an allelic series) and the binding signal (MSX2 [6]) was 9.4 upbm affinity estimate (log intensity, higher = more binding, comparable within an allelic series).

CAGACCCC was tested, and the binding signal (ALX3 [7]) was 7.73 upbm affinity estimate (log intensity, higher = more binding, comparable within an allelic series), the binding signal (ALX3 [8]) was 7.61 upbm affinity estimate (log intensity, higher = more binding, comparable within an allelic series) and the binding signal (ALX3 [9]) was 7.69 upbm affinity estimate (log intensity, higher = more binding, comparable within an allelic series). For the same sequence, the binding signal (ALX3 [10]) was 7.66 upbm affinity estimate (log intensity, higher = more binding, comparable within an allelic series) and the binding signal (ALX3 [11]) was 7.74 upbm affinity estimate (log intensity, higher = more binding, comparable within an allelic series).

In the case of CAGGCCCC, the binding signal (ALX3 [7]) is reported as 7.7 upbm affinity estimate (log intensity, higher = more binding, comparable within an allelic series), the binding signal (ALX3 [8]) is reported as 7.63 upbm affinity estimate (log intensity, higher = more binding, comparable within an allelic series) and the binding signal (ALX3 [9]) is reported as 7.69 upbm affinity estimate (log intensity, higher = more binding, comparable within an allelic series). For the same sequence, the binding signal (ALX3 [10]) was 7.7 upbm affinity estimate (log intensity, higher = more binding, comparable within an allelic series) and the binding signal (ALX3 [11]) was 7.69 upbm affinity estimate (log intensity, higher = more binding, comparable within an allelic series).

With ATTAATCA the binding signal (ALX4 [12]) was 13.7 upbm affinity estimate (log intensity, higher = more binding, comparable within an allelic series), the binding signal (PRRX1 [13]) was 11.3 upbm affinity estimate (log intensity, higher = more binding, comparable within an allelic series) and the binding signal (ALX4 [14]) was 12.7 upbm affinity estimate (log intensity, higher = more binding, comparable within an allelic series). The binding signal (ALX1 [1]) was 11.5 upbm affinity estimate (log intensity, higher = more binding, comparable within an allelic series), the binding signal (ALX3 [7]) was 8.54 upbm affinity estimate (log intensity, higher = more binding, comparable within an allelic series) and the binding signal (ALX1 [2]) was 11.3 upbm affinity estimate (log intensity, higher = more binding, comparable within an allelic series). The binding signal (ALX3 [8]) was 12.3 upbm affinity estimate (log intensity, higher = more binding, comparable within an allelic series), the binding signal (ALX3 [9]) was 10.2 upbm affinity estimate (log intensity, higher = more binding, comparable within an allelic series) and the binding signal (ALX3 [10]) was 9.65 upbm affinity estimate (log intensity, higher = more binding, comparable within an allelic series). For the same sequence, the binding signal (ALX1 [3]) was 12 upbm affinity estimate (log intensity, higher = more binding, comparable within an allelic series), the binding signal (ALX3 [11]) was 8.61 upbm affinity estimate (log intensity, higher = more binding, comparable within an allelic series) and the binding signal (PRRX1 [15]) was 13.3 upbm affinity estimate (log intensity, higher = more binding, comparable within an allelic series).

CGGGCTTC was tested, and the binding signal (PAX4 [16]) was 8.97 upbm affinity estimate (log intensity, higher = more binding, comparable within an allelic series), the binding signal (MSX2 [4]) was 9.39 upbm affinity estimate (log intensity, higher = more binding, comparable within an allelic series) and the binding signal (PAX4 [17]) was 9.21 upbm affinity estimate (log intensity, higher = more binding, comparable within an allelic series). The binding signal (PAX4 [18]) was 9.17 upbm affinity estimate (log intensity, higher = more binding, comparable within an allelic series), the binding signal (MSX2 [5]) was 9.32 upbm affinity estimate (log intensity, higher = more binding, comparable within an allelic series) and the binding signal (MSX2 [6]) was 9.35 upbm affinity estimate (log intensity, higher = more binding, comparable within an allelic series). The binding signal (PAX4 [19]) was 9.24 upbm affinity estimate (log intensity, higher = more binding, comparable within an allelic series).

With TTAATGAA the binding signal (ALX1 [1]) was 11 upbm affinity estimate (log intensity, higher = more binding, comparable within an allelic series), the binding signal (ALX1 [2]) was 10.7 upbm affinity estimate (log intensity, higher = more binding, comparable within an allelic series) and the binding signal (ALX1 [3]) was 11.5 upbm affinity estimate (log intensity, higher = more binding, comparable within an allelic series).

CGAGGCAC was tested, and the binding signal (MSX2 [4]) was 9.52 upbm affinity estimate (log intensity, higher = more binding, comparable within an allelic series), the binding signal (MSX2 [5]) was 9.5 upbm affinity estimate (log intensity, higher = more binding, comparable within an allelic series) and the binding signal (MSX2 [6]) was 9.56 upbm affinity estimate (log intensity, higher = more binding, comparable within an allelic series).
